TGFb inhibitor – TGF-b pathway inhibition; HepG2 CAGA-GFP TGF-b/SMAD3 reporter, GFP fluorescence, 18 h; TGF-beta stimulated, 500 pg/mL final; Potency, µM (doses to about 46.1 µM), most hits filed as inhibitors; actives 1.2% (n = 410,000); AID 588855; note: nearly all actives have a fitted effect of over 65% in size
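Inhibition was scored as loss of TGF-beta-induced (500 pg/mL final, 18 hours, 37 degrees C) GFP in HEPG2 cells carrying a CAGA-GFP reporter, in DMEM with 1% FBS. Well GFP was summed per cell; Activity was normalised to unstimulated and stimulated DMSO wells, then concentration-response fitting.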
HepG2 tox – kills HepG2 cells in TGF-b inhibitor counter-screen; HepG2 CAGA-GFP viability, ATP luminescence, 18 h; actives 0.76% (n = 410,000); Potency, µM (series often up to 46.1 µM), actives largely listed as cytotoxic
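CellTiter-Glo luminescence gave cytotoxicity after 18 hours at 37 degrees C. The cells were HepG2 CAGA-GFP in 1% FBS DMEM, stimulated with 500 pg/mL TGF-beta after compound addition. %Activity was normalised to no-cell wells (complete cell-killing) and DMSO (no toxicity), and curves were fitted and classified.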
HT1080 IDH1KD tx – HT-1080 IDH1 knockdown cell toxicity (counter line); actives 2% (n = 360,000); Potency, µM (top dose mostly 46.1 µM), usual class: cytotoxic; AID 686971; HT-1080 IDH1 knockdown viability, ATP luminescence, 48 h
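Assay cells: HT-1080 with IDH1 knockdown, 750 per well, RPMI/5% FBS. Exposure: 48 h at 37 °C following 2 h pre-incubation. Read: CellTiter-Glo luminescence; fitted concentration-response, curve class assigned.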
Giardia kill – kills Giardia lamblia. AID 540267. Giardia lamblia trophozoite viability. actives 0.15% (n = 340,000). activity change, % at 7.66 µM, hits read low; in the data active = activity change below about -80%; inconclusive = between about -30% and that limit;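 note: parasites exposed to compound for two days anaerobically before the ATP read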
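Giardia lamblia trophozoites (100 cells/well) were incubated with compounds for 48 h at 37 deg C under anaerobic conditions. Viability was read as ATP content by one-step luminescence after 15-30 min at room temperature.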
IL-1B inflam inh – inflammasome signaling inhibition, IL-1 beta readout. THP-1 LPS/ATP IL-1B secretion, AlphaLISA, 16 h; active compounds read low. activity change, % at 57.5 µM. actives 4.7% (n = 360,000). AID 743279; in the data active = activity change below about -50%; inconclusive = mostly about -30% to -49%
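THP-1 cells pretreated 1 hr with compounds (up to 57.5 uM final), then stimulated with LPS (250 ng/mL final) plus ATP (1.25 mM final); secreted IL-1B measured by AlphaLISA after 16 hr, decreased signal indicating inhibition.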
HT1080-NT tox – kills 2HG-producing HT-1080-NT fibrosarcoma cells | HT-1080-NT fibrosarcoma viability, CellTiter-Glo ATP luminescence, 48 h | Potency, µM (highest dose often 46.1 µM), hits mostly cytotoxic | actives 1.6% (n = 360,000);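 note: NT is the 2HG producing partner of a matched IDH1 knockdown line; nearly all actives have a fitted effect of over 55% in size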
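Viability of the 2HG-overproducing fibrosarcoma line after 48 hours of compound exposure at 37 degrees C was determined by luminescence with CellTiter-Glo, and concentration-effect curves were then fitted and categorized.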
A number is an active result; n = inactive; u = inconclusive; x = not tested or not shown. Most compounds without a hit are left out; they make up all but 6.5% or so of the library. Unless noted, calls come from the whole dose curve; as a rule, active = well fitted curve in the direction sought with a large enough effect; inconclusive = small, poorly fitted or top-dose-only effect, or another doubt; inactive = no such curve, though single readings can be large; an effect the other way counts as inactive or inconclusive.

SMILES | TGFb inhibitor | HepG2 tox | HT1080 IDH1KD tx | Giardia kill | IL-1B inflam inh | HT1080-NT tox
Cc1ccc(OCCN2CCN(c3nc(NCc4ccco4)c4ccccc4n3)CC2)cc1 | u | n | n | n | -60.4 | n
COC(=O)c1cc(OC)c(OC)cc1NC(=O)c1ccc(OC)cc1 | n | n | n | n | n | n
CC1CCN(C(=O)Cn2cc(C#N)c3ccccc32)CC1 | n | n | n | n | n | n
COC(=O)C1=C(C(=O)OC)[C@@H]2N(Cc3ccccc3)c3ccccc3[C@@]23C[C@@H](C(=O)OC)N(C(=O)c2ccc(Br)cc2)C3=N1 | 10µM | n | u | n | n | n
CCn1c(=O)c([N+](=O)[O-])c(N2CCSCC2)c2ccccc21 | n | n | n | n | n | n
O=C1[C@H](Cc2ccccc2)NCCCC[C@@H](c2ccc(Cl)cc2)N1Cc1ccc(Cl)cc1 | u | n | u | n | -50.1 | u
O=C(Nc1ccc(Cl)cc1)C1Cc2c(-c3ccccc3)ccnc2O1 (stereo not drawn) | n | n | n | x | -79 | n
CC(C)=CCC[C@H](C)CC1Cc2[nH]c(=S)[nH]c(=O)c2C(c2ccc(F)cc2)O1 (stereo partly drawn) | 13µM | 14µM | n | x | n | n
COc1ccc(C(=O)NCC(c2ccco2)N2CCc3ccccc32)cc1 (stereo not drawn) | u | n | 5.8µM | n | n | 4.1µM
N=c1n(CC(=O)c2ccc([N+](=O)[O-])cc2)c2ccccc2n1Cc1ccc(Cl)cc1 | n | n | n | n | n | n
Cc1c(CCOC(=O)CC23CC4CC(CC(C4)C2)C3)sc[n+]1CC(=O)c1ccccc1 | u | n | u | n | u | n
O=[N+]([O-])c1cccnc1Oc1ccc(OCc2ccccc2)cc1 | n | n | n | n | u | n
CCOC(=O)C1=C(CNCc2ccc(C)cc2)NC(=O)NC1c1ccc(OC)cc1 (stereo not drawn) | n | n | 9.2µM | n | n | u
Cc1cc(NC(=O)CSc2ccc(-c3cccc([N+](=O)[O-])c3)nn2)no1 | n | n | n | n | n | n
O=C(Nc1cc(S(=O)(=O)N2CCCC2)ccc1Cl)c1ccncc1 | n | n | n | n | n | n
CC(=NNC1=NCCN1)c1cnn(C2=NCCN2)c1C | n | n | n | x | n | n
Cc1ccc(NC(=S)NNc2ccc([N+](=O)[O-])cc2S(=O)(=O)Nc2ccccc2C(=O)O)cc1C | u | n | n | u | n | n
COc1ccc(-n2c(=O)c3c4c(sc3n(Cc3ccc(C)cc3C)c2=O)CCC4)c(OC)c1 | n | 5.62µM | x | x | x | x
O=C(Nc1cccn2ncnc12)C(Cl)Cl | n | n | n | n | n | n
COc1ccc(C[C@H]2CN3C(=NC[C@@H]3Cc3ccccc3)N2CCNC(=O)c2ccc(C)c(Br)c2)cc1 | u | 13µM | u | n | -52 | u
CCCS(=O)(=O)N1CCCC(C(=O)NCCN(C)Cc2ccccc2)C1 (stereo not drawn) | u | n | n | n | n | n
N#CC(=Cc1ccc(-c2ccccc2)cc1)C(=O)c1ccccc1 | n | n | n | x | n | n
COCC(=O)Oc1cc(-c2ccc(C)cc2C)c(OC(=O)COC)c(-c2ccc(C)cc2C)c1 | u | 7.1µM | u | x | u | n
O=C(N/N=C/c1ccc(Cl)c([N+](=O)[O-])c1)C1CC1 | n | n | n | n | -50 | n
Cc1ccc(S(=O)(=O)N(CC2CO2)c2ccccc2[N+](=O)[O-])cc1 (stereo not drawn) | n | n | n | n | u | n
SMILES | TGFb inhibitor | HepG2 tox | HT1080 IDH1KD tx | Giardia kill | IL-1B inflam inh | HT1080-NT tox
COc1cc(/C=C(\C#N)c2nc3ccccc3[nH]2)ccc1OC(=O)c1ccco1 | n | n | n | n | -62 | n
Nc1nc(CSCCO)nc(Nc2ccc(F)cc2)n1 | n | n | n | n | n | n
CN1CCN(c2oc(-c3ccccc3Cl)nc2S(=O)(=O)c2ccccc2)CC1 | n | n | n | n | n | n
CCC(=O)NC1=C(NC(C)c2ccccc2)C(=O)c2ccccc2C1=O (stereo not drawn) | n | n | n | n | n | n
O=C1/C(=C/c2ccccc2F)SC(=S)N1CC(=O)N1CCCCC1c1cccnc1 (stereo not drawn) | u | 13µM | n | n | -61 | n
COc1cc(O)cc2c1[C@@H]1Oc3c(ccc(O)c3CC=C(C)C)[C@@H]1CO2 | u | n | n | n | n | n
CCOC(=O)c1cc2c(C)n(-c3ccc(C)cc3)c(C)c2ccc1=O | u | n | n | u | -66.3 | n
COC(=O)COc1ccc(S(=O)(=O)Nc2ccc(C(N)=O)cc2)cc1C | 15.8µM | n | n | n | n | n
Cc1ccccc1CSc1nc2n(n1)C(c1cccs1)C1=C(CCCC1=O)N2 (stereo not drawn) | u | n | u | n | u | u
Cc1ccc2c(c1)/C(=C/c1ccccc1)C(=O)N2 | u | n | u | n | -82.0 | n
c1ccc(C(c2nnnn2C2CCCC2)N2CCN(c3ccccc3)CC2)cc1 (stereo not drawn) | n | n | n | n | -50 | n
N=c1n(Cc2ccccc2)c2ccccc2n1Cc1ccccc1 | u | n | n | n | x | u
CN(CC(=O)Nc1cccc(F)c1)C(=O)c1ccc(COc2ccccc2)cc1 | n | n | n | n | u | 26µM
C[C@@H](NC(=O)c1[nH]cnc1C(=O)Nc1ccccc1)c1ccccc1 | 14µM | n | n | n | n | n
CCc1ccc(-c2nc(CN3CCCC(C(=O)NCCc4ccc(OC)c(OC)c4)C3)c(C)o2)cc1 (stereo not drawn) | n | n | u | n | -59 | n
O=C(NCCc1cccnc1)c1cc(COc2ccc(F)cc2F)on1 | n | n | u | n | n | u
CCOc1ccc(NN=C(C(=O)OC)C(=O)OC)c([N+](=O)[O-])c1 | n | n | n | n | n | n
N=c1n(CC(=O)O)c2ccccc2n1Cc1ccccc1Cl | n | n | n | n | n | n
CCN(c1ccccc1)S(=O)(=O)c1ccc(Cl)c(NC(=O)CN(C)C2CCN(C)CC2)c1 | n | n | 23µM | n | -55 | u
O=C1CC(Cc2ccccc2)C(=O)N1c1ncccn1 (stereo not drawn) | n | n | n | n | n | n
COc1ccc(S(=O)(=O)NC(C)C(=O)NCc2cccnc2)cc1C (stereo not drawn) | n | n | n | n | n | n
COc1ccc(S(=O)(=O)N2CCC(O)(c3ccc(Cl)cc3)CC2)cc1 | u | n | u | n | u | n
OC(c1ccccc1)(c1ccccc1)c1nccc2ccccc12 | n | n | n | n | -55.1 | n
COC(=O)C1=C(C(=O)OC)[C@@H]2N(C)c3ccc(OC)cc3[C@@]23C[C@@H](C(=O)OC)N(C(=O)c2ccc(Br)cc2)C3=N1 | u | n | u | n | n | 23.1µM
CCC(C)NC(=O)CN(C1CCCCC1)S(=O)(=O)c1ccc(F)cc1 (stereo not drawn) | u | n | n | n | n | n
COc1ccc(O)c(CN2CCCC(N3CCN(c4ccc(F)cc4)CC3)C2)c1 (stereo not drawn) | n | n | n | n | n | n
